# Laboratory results as given in PubChem BioAssay (Tox21).
# Results filed as inconclusive are left out. Entries that show only a call come without a potency. Unmarked numbers belong to inactive results. Activity calls are given as the source filed them. The call rests on the fitted dose curve.
# Test: qHTS assay to identify small molecule antagonists of the sonic hedgehog signaling (Shh) pathway (AID 1259369); further: nearly all actives have a fitted effect of over 45% in size
# Conditions: NIH/3T3 Gli1-Luc reporter, Shh antagonist, luminescence 24 h; series mostly up to 92.4 µM
# In short: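 Screening used 3T3Gli1-Luc cells at 2,000 per well, compounds delivered in DMSO, and conditioned medium as agonist stimulus; plates incubated 24hr at 37 C and 5% CO2 before a 30min luciferase step.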
# Potency means the concentration at half of the fitted maximal effect.
SMILES,Potency,"activity change, negative = inhibition"
C[N+]1(C)CCC(=C(c2ccccc2)c2ccccc2)CC1,inactive,–
CC[C@@H]([C@H](C)O)n1ncn(-c2ccc(N3CCN(c4ccc(OC[C@@H]5CO[C@@](Cn6cncn6)(c6ccc(F)cc6F)C5)cc4)CC3)cc2)c1=O,188 nM (active),–
CCCCCC=CCC=CCCCCCCCC(=O)OCC,inactive,–
CN1Cc2cc(C(=O)N3CCC(C4CCNCC4)CC3)ccc2N[C@@H](CC(=O)O)C1=O,inactive,–
Cc1cc(S(=O)(=O)O)ccc1N=Nc1c(O)ccc2ccccc12,inactive,–
Cc1ccccc1N1C(=O)c2cc(S(N)(=O)=O)c(Cl)cc2NC1C (stereo not given),inactive,–
CCCCC(CC)C(=O)OCCOCCOCCOCCOC(=O)C(CC)CCCC (stereo not given),inactive,–
CC[C@H](NC(=O)c1cc(F)ccc1NS(=O)(=O)c1cccc2cccnc12)c1ccccc1,inactive,–
CC(C)(C)CC(C)(C)c1ccc(OCCO)cc1,15300 nM (active),–
CN1CCN(c2c(F)cc3c(=O)c(C(=O)O)cn4c3c2OCN4C)CC1,–,2.85% [at 19 µM]
C=CC(=O)NCOCC(C)C,inactive,–
C1COCO1,inactive,–
c1cnc2c(n1)CCCC2,inactive,–
O=C(CCCCCCCCC#CI)Oc1ccccc1,inactive,–
CO[C@@]12[C@H](COC(N)=O)C3=C(C(=O)C(C)=C(N)C3=O)N1C[C@@H]1N[C@@H]12,298 nM (active),–
CCCCCCCCCOC(C)=O,inactive,–
O=C(O)c1cccc(O)c1,inactive,–
CC(CCO)CCc1ccccc1 (stereo not given),inactive,–
Oc1cc(O)c(Cl)cc1Cl,inactive,–
CCCCC(CC)COC(=O)COc1ccc(Cl)cc1C (stereo not given),inactive,–
